The text below walks through data of PubChem BioAssay (EPA / NIEHS).

In test [1] the target is human CYP4F12, CYP4F12 (gene 66002) (UniProt Q9HCS2). The test is described as follows: NVS_ADME_hCYP4F12: NovaScreen (NVS) CYP450-related Enzyme Activity (ADME) Assay for human CYP4F12 (AID 2283111). In a few lines: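 Cell-free fluorescence assay of recombinant human CYP4F12 activity on a specific substrate, read 0.5 h after dosing. Primary screen in duplicate at 10 uM, then concentration series for actives; loss of signal fitted against acetonitrile negative control.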
Sequence of human CYP4F12, CYP4F12 (gene 66002) (Q9HCS2 whole entry, looked up): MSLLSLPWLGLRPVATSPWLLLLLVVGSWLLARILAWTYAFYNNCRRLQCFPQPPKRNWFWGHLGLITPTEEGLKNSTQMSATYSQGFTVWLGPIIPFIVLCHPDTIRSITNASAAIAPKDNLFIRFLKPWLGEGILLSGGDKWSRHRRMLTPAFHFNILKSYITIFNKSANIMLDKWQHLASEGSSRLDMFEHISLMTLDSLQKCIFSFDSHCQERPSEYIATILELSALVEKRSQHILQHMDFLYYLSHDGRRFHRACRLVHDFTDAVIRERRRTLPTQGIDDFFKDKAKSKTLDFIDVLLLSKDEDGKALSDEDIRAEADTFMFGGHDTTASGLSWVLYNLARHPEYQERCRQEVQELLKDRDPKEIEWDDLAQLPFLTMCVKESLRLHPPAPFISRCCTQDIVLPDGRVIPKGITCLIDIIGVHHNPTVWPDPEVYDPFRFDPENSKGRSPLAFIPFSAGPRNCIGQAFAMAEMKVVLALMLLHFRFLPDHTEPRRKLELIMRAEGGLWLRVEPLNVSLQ

A further test deals with PPP2CA (gene 5515) (UniProt P67775). The test is described as follows: NVS_ENZ_hPPP2CA: NovaScreen (NVS) Enzymatic Assay for human Protein Phosphatase 2 Aatalytic subunit Alpha (PPP2CA) (AID 2283199). Put shortly: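 Recombinant human PPP2CA with fluorescent substrate; product separated from substrate by electrophoretic mobility shift, read 1.33 h after dosing. Duplicate single-point at 25 uM, then singleton concentration-response up to 50 uM; loss of signal versus DMSO.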

Test [2] in a line: CCTE_Harrill_HTTr_Apoptosis_PRF_DMEM_12hr: (Pilot) CCTE's 12-hour Apoptosis Assessment for the High-Throughput Transcriptomics (HTTr) Platform, in MCF-7 cells cultured in phenol red-free DMEM + 10% charcoal-stripped fetal bovine serum, Harrill Lab (AID 2283985; active = hit-call score of the fitted dose curve at least 0.9, where 1 is the maximum; inactive = score below 0.9). Put shortly: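 MCF-7 cells in phenol red-free DMEM with 10% charcoal-stripped FBS, eight-point dilution series, 12 h exposure. Caspase-3/7 activation imaged by high content imaging with CellEvent Green reagent; bidirectional fit vs DMSO.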

The target of test [3] is human AMP-activated Protein Kinase, alpha 1 (AMPKa1), PRKAA1 (gene 5562) (UniProt Q13131). The test is described as follows: NVS_ENZ_hAMPKa1: NovaScreen (NVS) Enzymatic Assay for human AMP-activated Protein Kinase, alpha 1 (AMPKa1) (AID 2283130). In a few lines:
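Recombinant human AMPKα1 activity was measured cell-free by fluorescent substrate conversion with electrophoretic mobility-shift separation, 1 h after dosing. Duplicate single-point screening was at 25 uM; actives (≥30% inhibition) were retested in concentration-response up to 50 uM.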

For test [4], the target named is human Epidermal Growth Factor Receptor (EGFR), EGFR (gene 1956) (UniProt P00533). Put plainly: NVS_ENZ_hEGFR: NovaScreen (NVS) Enzymatic Assay for human Epidermal Growth Factor Receptor (EGFR) (AID 2283151). In a few lines: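 Cell-free kinase assay, fluorescence plus electrophoretic mobility shift separating substrate and product, read 1 hour after dosing; loss of signal vs DMSO. Duplicate screen at 25 uM, then concentration-response to 50 uM.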
Sequence of human Epidermal Growth Factor Receptor (EGFR), EGFR (gene 1956) (P00533 whole entry, looked up): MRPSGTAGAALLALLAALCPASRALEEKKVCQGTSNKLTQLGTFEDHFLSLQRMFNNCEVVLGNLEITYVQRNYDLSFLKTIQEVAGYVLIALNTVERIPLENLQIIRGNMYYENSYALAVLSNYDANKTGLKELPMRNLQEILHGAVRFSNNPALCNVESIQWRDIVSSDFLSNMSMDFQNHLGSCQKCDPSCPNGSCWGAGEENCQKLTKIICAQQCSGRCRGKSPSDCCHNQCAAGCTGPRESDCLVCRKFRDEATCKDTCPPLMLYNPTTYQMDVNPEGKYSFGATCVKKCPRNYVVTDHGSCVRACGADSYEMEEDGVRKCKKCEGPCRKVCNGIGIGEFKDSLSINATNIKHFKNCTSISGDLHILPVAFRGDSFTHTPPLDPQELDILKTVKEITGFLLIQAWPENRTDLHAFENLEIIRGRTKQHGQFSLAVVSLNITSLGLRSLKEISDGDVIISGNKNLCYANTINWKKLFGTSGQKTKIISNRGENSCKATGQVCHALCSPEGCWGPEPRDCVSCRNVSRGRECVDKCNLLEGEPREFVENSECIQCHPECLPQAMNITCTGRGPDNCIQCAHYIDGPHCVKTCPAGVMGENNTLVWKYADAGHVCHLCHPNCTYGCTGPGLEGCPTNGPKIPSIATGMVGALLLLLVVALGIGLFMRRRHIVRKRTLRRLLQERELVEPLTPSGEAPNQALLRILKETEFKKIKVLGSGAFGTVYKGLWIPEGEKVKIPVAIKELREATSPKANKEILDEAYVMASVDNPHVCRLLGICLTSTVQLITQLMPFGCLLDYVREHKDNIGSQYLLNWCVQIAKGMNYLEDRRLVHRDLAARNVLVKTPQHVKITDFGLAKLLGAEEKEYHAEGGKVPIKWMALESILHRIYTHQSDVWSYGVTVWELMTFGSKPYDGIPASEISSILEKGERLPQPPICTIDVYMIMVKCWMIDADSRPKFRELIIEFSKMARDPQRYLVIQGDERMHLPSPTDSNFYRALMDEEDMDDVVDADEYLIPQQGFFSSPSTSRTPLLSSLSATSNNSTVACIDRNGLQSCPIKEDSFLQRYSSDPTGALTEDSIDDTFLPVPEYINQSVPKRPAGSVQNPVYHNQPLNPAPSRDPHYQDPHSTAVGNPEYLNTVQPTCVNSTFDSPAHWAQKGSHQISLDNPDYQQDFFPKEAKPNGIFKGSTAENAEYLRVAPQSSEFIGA

The target in test [5] is Protein deacetylase HDAC6 (Homo sapiens) (UniProt Q9UBN7). Put plainly: NVS_ENZ_hHDAC6: NovaScreen (NVS) Enzymatic Assay for human Histone Deacetylase 6 (HDAC6) (AID 2283164). Put shortly:
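Recombinant human HDAC6 with fluorescent substrate, 1 h; product separated from substrate by electrophoretic mobility shift. Primary screen in duplicate at 25 uM; actives retested singly in concentration-response up to 50 uM, fitted relative to DMSO.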

In test [6] the target is human Phosphatase and Tensin Homolog (PTEN), PTEN (gene 5728) (UniProt P60484). The test is described as follows: NVS_ENZ_hPTEN: NovaScreen (NVS) Enzymatic Assay for human Phosphatase and Tensin Homolog (PTEN) (AID 2283203). In a few lines:
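Cell-free recombinant human PTEN with fluorescent substrate; product separated by electrophoretic mobility shift and read by fluorescence 1 h after dosing. Primary screen in duplicate at 25 uM, actives followed in concentration series versus DMSO.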

The target of test [7] is human Protein Tyrosine Phosphatase Non-receptor Type 2 (PTPN2), PTPN2 (gene 5771) (UniProt P17706). Put plainly: NVS_ENZ_hPTPN2: NovaScreen (NVS) Enzymatic Assay for human Protein Tyrosine Phosphatase Non-receptor Type 2 (PTPN2) (AID 2283207). Put shortly:
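Cell-free recombinant enzyme with fluorescent substrate, product separated by electrophoretic mobility shift; read 1 h after dosing. Primary screen single concentration (25 uM) in duplicate; actives followed in concentration series; loss of signal versus DMSO.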

Test [8] concerns the target human Raf-1 Proto-Oncogene, serine/threonine Kinase (RAF1), RAF1 (gene 5894) (UniProt P04049). The test is described as follows: NVS_ENZ_hRAF1: NovaScreen (NVS) Enzymatic Assay for human Raf-1 Proto-Oncogene, serine/threonine Kinase (RAF1) (AID 2283216). Put shortly: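 Cell-free recombinant kinase with specific fluorescent substrate, product separated by electrophoretic mobility shift; read 1 h after dosing. Primary screen at 25 uM in duplicate; hits then run in concentration-response up to 50 uM, fitted as loss of signal versus DMSO.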

A short description of test [9]: ATG_M_32_XSP2: Attagene TRANS-FACTORIAL Multi-Species (XSP2) HepG2 Assay for M19 Transcription Factor (Internal Marker) (AID 2283826). In a few lines: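 HepG2 cells transiently transfected with GAL4-UAS reporter units; XSP2 panel included 3 nM 6-alpha-fluorotestosterone and 1.5 nM norgestrel for androgen receptor stimulation. Reporter mRNA read 24 h post-dosing by RT-PCR/capillary electrophoresis; fitted upward versus DMSO.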

The test system of a further test is rat CYP2B1, gene 24300. Put plainly: NVS_ADME_rCYP2B1: NovaScreen (NVS) CYP450-related Enzyme Activity (ADME) Assay for rat CYP2B1 (AID 2283117). Put shortly:
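Recombinant rat CYP2B1 with fluorogenic substrate, read at 0.75 h. Primary screen in duplicate at 10 uM; compounds meeting threshold (e.g., 30% inhibition) re-run in concentration-response up to 20 uM. Fitted against acetonitrile control.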

The target in test [10] is rat CYP1A2, Cyp1a2 (gene 24297) (UniProt P04799). Put plainly: NVS_ADME_rCYP1A2: NovaScreen (NVS) CYP450-related Enzyme Activity (ADME) Assay for rat CYP1A2 (AID 2283115). In a few lines:
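Cell-free recombinant rat enzyme with fluorogenic substrate, read by fluorescence intensity 1 hour after dosing. Loss of signal versus acetonitrile negative control; primary screen at 10 uM in duplicate, actives followed in concentration series.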

In test [11] the test system is rat Monoamine Oxidase, MAO-A, Central (MAOAC), gene 29253. The test is described as follows: NVS_ENZ_rMAOAC: NovaScreen (NVS) Enzymatic Assay for rat Monoamine Oxidase, MAO-A, Central (MAOAC) (AID 2283243).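 Note: potency refers to inhibition seen as signal drop below DMSO baseline.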 Put shortly:
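Inhibition of rat brain-derived MAO-A was read by scintillation counting after 1.5 h exposure. Compounds screened first at 25 uM in duplicate, then in dose series if active.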

In test [12] the test system is guinea pig Atrionatriuretic Peptide Receptor A (ANPA), gene 100135578. The test is described as follows: NVS_GPCR_gANPA: NovaScreen (NVS) G Protein-Coupled Receptor Assay for guinea pig Atrionatriuretic Peptide Receptor A (ANPA) (AID 2283291). In a few lines:
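Radioligand binding to guinea pig cerebellar membranes was measured after 1 h by filter-based scintillation counting. Chemicals were tested in duplicate at 25 uM, with hits run in concentration-response to a maximum of 50 uM. Binding loss was fitted against DMSO.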

Test [13] has as its target human Aurora Kinase A - serine/threonine-protein Kinase 6 (AurA), AURKA (gene 6790) (UniProt O14965). Put plainly: NVS_ENZ_hAurA: NovaScreen (NVS) Enzymatic Assay for human Aurora Kinase A - serine/threonine-protein Kinase 6 (AurA) (AID 2283142). In a few lines: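 Cell-free enzymatic assay with human Aurora A, 1 hour after dosing. Fluorescent substrate turnover detected after electrophoretic mobility shift separation of substrate and product. Screened at 25 uM, actives retested in concentration-response up to 50 uM.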

Test [14] addresses human Fibroblast Growth Factor Receptor 1 (FGFR1), FGFR1 (gene 2260) (UniProt P11362). Put plainly: NVS_ENZ_hFGFR1: NovaScreen (NVS) Enzymatic Assay for human Fibroblast Growth Factor Receptor 1 (FGFR1) (AID 2283159). Put shortly: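 Cell-free recombinant kinase with fluorescent substrate, product separated by electrophoretic mobility shift; read 1 hour after dosing, loss of signal relative to DMSO. Initial screen in duplicate at 25 uM, actives followed in concentration series.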

Test [15] deals with rat CYP2C12, Cyp2c12 (gene 25011) (UniProt P11510). The test is described as follows: NVS_ADME_rCYP2C12: NovaScreen (NVS) CYP450-related Enzyme Activity (ADME) Assay for rat CYP2C12 (AID 2283119). Put shortly: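 Cell-free recombinant rat CYP2C12 activity read by fluorescence 0.5 h after dosing; loss of signal versus acetonitrile control. Primary screen in duplicate at 10 uM; actives then run in concentration-response format.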

The target of test [16] is human Acetylcholinesterase (AChE), ACHE (gene 43) (UniProt P22303). The test is described as follows: NVS_ENZ_hAChE: NovaScreen (NVS) Enzymatic Assay for human Acetylcholinesterase (AChE) (AID 2283129). Put shortly: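 Cell-free colorimetric enzyme-activity assay; compounds read 0.33 hour after dosing, loss of signal vs DMSO baseline. Primary screen in duplicate at 25 uM single concentration, with active compounds retested in concentration series.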
Sequence of human Acetylcholinesterase (AChE), ACHE (gene 43) (P22303 whole entry, looked up): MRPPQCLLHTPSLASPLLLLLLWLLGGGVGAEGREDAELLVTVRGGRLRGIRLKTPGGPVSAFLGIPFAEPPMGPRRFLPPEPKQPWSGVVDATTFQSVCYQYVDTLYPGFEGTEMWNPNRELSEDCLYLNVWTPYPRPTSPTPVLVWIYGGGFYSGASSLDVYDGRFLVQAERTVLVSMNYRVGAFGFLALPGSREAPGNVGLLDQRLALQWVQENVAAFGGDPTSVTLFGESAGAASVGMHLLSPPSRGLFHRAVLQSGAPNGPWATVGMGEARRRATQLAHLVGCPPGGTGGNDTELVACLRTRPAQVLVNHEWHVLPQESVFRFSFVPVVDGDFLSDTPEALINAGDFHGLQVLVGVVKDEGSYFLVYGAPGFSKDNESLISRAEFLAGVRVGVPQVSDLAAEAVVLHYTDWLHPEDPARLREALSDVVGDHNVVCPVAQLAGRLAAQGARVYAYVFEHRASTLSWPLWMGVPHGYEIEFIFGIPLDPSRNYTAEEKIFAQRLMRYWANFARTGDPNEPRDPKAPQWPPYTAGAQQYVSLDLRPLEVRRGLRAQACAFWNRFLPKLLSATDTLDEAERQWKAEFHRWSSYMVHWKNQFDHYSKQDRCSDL

Test [17] concerns the target rat Gamma-Aminobutyric Acid Type A Receptor BDZ, alpha 6 site (GABARa6), Gabra6 (gene 29708) (UniProt P30191). Put plainly: NVS_LGIC_rGABARa6: NovaScreen (NVS) Ligand-Gated Ion Channel Assay for rat Gamma-Aminobutyric Acid Type A Receptor BDZ, alpha 6 site (GABARa6) (AID 2283339). Put shortly: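 Rat cerebellar membranes; radioligand binding, filtration and scintillation counting, read 1 h after dosing. Single-concentration duplicate screen at 25 uM, then concentration-response up to 50 uM for actives; loss of signal fitted versus DMSO baseline.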

The target of test [18] is Voltage-dependent N-type calcium channel subunit alpha-1B (Rattus norvegicus) (UniProt Q02294). Put plainly: NVS_IC_rCaChN: NovaScreen (NVS) Ion Channel Assay for rat Calcium Channel, Type N (CaChN) (AID 2283317).
For test [19], the target named is Cytochrome P450 2C18 (Homo sapiens) (UniProt P33260). The test is described as follows: NVS_ADME_hCYP2C18: NovaScreen (NVS) CYP450-related Enzyme Activity (ADME) Assay for human CYP2C18 (AID 2283103; active = hit-call score of the fitted dose curve at least 0.9, where 1 is the maximum; inactive = score below 0.9). Put shortly:
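Cell-free recombinant human CYP2C18 with fluorogenic substrate; fluorescence intensity read 0.5 h after dosing. Single-point screen at 10 uM in duplicate, then concentration-response up to 20 uM; loss of signal fitted against acetonitrile baseline.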

Test [20] addresses rat Monoamine Oxidase, MAO-B, Central (MAOBC), Maob (gene 25750) (UniProt P19643). Put plainly: NVS_ENZ_rMAOBC: NovaScreen (NVS) Enzymatic Assay for rat Monoamine Oxidase, MAO-B, Central (MAOBC) (AID 2283238). In a few lines: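 MAO-B activity in rat brain tissue preparation, cell-free, measured radiometrically by scintillation counting 1.17 h after dosing. Screened in duplicate at 25 uM; actives then in concentration-response up to 50 uM. Loss of signal versus DMSO scored.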

Results filed as inconclusive are left out. Calls of active or inactive are those of the source. Rule for the calls, unless noted: active = hit-call score of the fitted dose curve at least 0.9, where 1 is the maximum; inconclusive = response in the unintended direction; inactive = score below 0.9.

Sequence of rat CYP1A2, Cyp1a2 (gene 24297) (P04799 whole entry, looked up): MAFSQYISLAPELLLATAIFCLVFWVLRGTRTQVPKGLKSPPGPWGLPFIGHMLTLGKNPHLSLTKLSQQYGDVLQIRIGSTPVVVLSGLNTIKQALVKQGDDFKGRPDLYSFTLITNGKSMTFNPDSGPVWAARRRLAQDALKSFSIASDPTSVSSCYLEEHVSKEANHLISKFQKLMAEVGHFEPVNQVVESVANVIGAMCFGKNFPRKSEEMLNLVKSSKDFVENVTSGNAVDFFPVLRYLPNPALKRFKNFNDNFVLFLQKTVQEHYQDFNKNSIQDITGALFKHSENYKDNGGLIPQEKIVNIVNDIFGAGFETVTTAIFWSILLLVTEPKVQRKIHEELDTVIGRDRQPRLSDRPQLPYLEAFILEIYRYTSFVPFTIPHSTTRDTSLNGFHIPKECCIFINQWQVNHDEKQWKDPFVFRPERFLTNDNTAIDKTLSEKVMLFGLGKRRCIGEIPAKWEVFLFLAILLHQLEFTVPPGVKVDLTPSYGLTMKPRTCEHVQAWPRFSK
Sequence of human AMP-activated Protein Kinase, alpha 1 (AMPKa1), PRKAA1 (gene 5562) (Q13131 whole entry, looked up): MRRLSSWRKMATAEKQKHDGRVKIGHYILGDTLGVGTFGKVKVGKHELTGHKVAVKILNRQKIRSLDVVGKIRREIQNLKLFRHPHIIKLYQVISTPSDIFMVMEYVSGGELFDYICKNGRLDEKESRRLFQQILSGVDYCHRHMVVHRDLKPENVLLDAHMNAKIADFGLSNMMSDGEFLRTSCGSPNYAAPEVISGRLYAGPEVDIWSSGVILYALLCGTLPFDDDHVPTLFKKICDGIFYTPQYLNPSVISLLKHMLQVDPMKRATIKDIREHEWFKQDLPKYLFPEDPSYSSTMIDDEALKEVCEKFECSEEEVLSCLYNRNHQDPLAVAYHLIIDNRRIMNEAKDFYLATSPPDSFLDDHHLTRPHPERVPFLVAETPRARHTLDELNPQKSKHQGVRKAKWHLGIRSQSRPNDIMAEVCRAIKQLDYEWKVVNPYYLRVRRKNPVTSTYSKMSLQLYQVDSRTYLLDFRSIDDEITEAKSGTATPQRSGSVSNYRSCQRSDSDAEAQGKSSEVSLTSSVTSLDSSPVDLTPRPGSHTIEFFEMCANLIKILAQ
Sequence of human Raf-1 Proto-Oncogene, serine/threonine Kinase (RAF1), RAF1 (gene 5894) (P04049 whole entry, looked up): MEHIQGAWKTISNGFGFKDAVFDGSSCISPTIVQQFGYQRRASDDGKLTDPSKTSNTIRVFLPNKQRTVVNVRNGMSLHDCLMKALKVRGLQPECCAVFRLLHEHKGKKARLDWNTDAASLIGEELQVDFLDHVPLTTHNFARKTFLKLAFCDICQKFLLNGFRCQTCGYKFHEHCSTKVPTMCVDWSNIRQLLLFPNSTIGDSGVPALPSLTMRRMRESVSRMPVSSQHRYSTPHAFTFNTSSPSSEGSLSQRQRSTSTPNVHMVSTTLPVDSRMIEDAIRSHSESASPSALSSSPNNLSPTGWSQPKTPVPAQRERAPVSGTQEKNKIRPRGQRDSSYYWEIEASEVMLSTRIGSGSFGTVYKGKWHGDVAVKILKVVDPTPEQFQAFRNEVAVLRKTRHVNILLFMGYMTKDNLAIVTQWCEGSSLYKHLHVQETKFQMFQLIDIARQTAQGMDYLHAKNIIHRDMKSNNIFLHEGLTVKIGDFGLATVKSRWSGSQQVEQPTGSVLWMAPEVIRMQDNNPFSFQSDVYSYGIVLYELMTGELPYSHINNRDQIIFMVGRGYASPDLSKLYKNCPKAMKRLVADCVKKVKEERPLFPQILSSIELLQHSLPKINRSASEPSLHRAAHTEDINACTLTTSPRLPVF
Sequence of human Phosphatase and Tensin Homolog (PTEN), PTEN (gene 5728) (P60484 whole entry, looked up): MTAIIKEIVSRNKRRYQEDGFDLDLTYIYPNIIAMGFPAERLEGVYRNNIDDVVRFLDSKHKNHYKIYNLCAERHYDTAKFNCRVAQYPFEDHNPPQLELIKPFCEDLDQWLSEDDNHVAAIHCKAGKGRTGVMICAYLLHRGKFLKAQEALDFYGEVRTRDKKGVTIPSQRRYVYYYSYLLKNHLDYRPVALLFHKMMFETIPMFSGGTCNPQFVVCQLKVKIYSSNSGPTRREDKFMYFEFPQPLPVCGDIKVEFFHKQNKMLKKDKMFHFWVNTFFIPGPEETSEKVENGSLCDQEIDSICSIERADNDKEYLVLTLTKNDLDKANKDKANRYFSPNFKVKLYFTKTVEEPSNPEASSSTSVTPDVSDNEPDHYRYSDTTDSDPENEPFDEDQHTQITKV
Sequence of Cytochrome P450 2C18 (Homo sapiens) (P33260 whole entry, looked up): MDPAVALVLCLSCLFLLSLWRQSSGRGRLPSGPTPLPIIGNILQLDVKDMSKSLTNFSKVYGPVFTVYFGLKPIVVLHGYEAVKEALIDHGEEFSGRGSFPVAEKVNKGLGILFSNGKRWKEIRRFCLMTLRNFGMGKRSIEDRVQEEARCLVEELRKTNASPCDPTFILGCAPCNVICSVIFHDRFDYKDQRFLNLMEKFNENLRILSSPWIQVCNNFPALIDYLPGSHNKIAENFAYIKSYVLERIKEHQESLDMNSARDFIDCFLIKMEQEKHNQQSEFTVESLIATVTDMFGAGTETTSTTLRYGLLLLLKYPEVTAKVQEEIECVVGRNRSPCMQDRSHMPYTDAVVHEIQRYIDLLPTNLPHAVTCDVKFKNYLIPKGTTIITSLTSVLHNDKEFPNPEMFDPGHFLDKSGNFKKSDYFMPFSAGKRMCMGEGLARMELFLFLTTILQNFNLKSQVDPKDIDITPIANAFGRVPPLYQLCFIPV

Regarding `CN1CCC[C@H]1c1cccnc1`, the outcome (in [1]; with PPP2CA (gene 5515)) was inactive.

As for `Nc1nc(Cl)nc2c1ncn2[C@H]1C[C@H](O)[C@@H](CO)O1`, the call in [1] and in [2] was inactive.

One may read the AC50 as the concentration at which the activity in the assay is half-maximal. With `CC(C)CCCCCCc1ccc(O)cc1`, the molecule was called inactive in test [1], in [3], in [4], in test [5], in [6] and in test [7]. The result in test [8] and in test [9] was inactive. Further, in test [2], the AC50 is 61.8 µM (active).

Regarding `Cc1cc(O)cc(C)c1Cl`, the AC50 in the test with rat CYP2B1, gene 24300 is 16.7 µM (active).

In the case of `CCCCCCC(C)OC(=O)CCCCC(=O)OC(C)CCCCCC` (centres undefined), in test [10], the molecule was classed as inactive.

In the case of `c1ccc2sc(SN(C3CCCCC3)C3CCCCC3)nc2c1`, the molecule was called inactive in [10].

In the case of `O=C1NC(=O)C(c2ccccc2)(c2ccccc2)N1`, the result in test [1] was inactive.

On to `CCCCCCC(C)OC(=O)COc1nc(F)c(Cl)c(N)c1Cl` (centres undefined), for which the AC50 in the test on rat CYP2B1, gene 24300 is 6.09 µM (active). Besides, the result in [11] and in [12] was inactive.

Consider `CN(C)C(=O)NC1(c2ccccc2)CCN(CC[C@@]2(c3ccc(F)c(F)c3)CN(C(=O)c3ccccc3)CCO2)CC1`, for which the molecule was called inactive in [1], in test [3], in test [13] and in test [14].

Take `COC(=O)c1ccccc1S(=O)(=O)NC(=O)Nc1nc(OC(F)F)cc(OC(F)F)n1`: the result in test [15], in [16] and in test [17] was inactive.

Regarding `COC(=O)CCC(=O)OC`, the outcome in [1] and in test [18] was inactive.

`CCCCC(CC)CN1C(=O)C2C3C=CC(C3)C2C1=O` (centres undefined): the AC50 in test [19] is 4.81 µM (active); in [9], 174 µM (active). Also, the result in test [8] and in test [20] was inactive.

Take `CCCCC(CC)COC(=O)c1ccc(C(=O)OCC(CC)CCCC)cc1` (centres undefined): the molecule was called inactive in [16].
